Measurements taken from PubChem BioAssay (NCATS).
Values joined by “and” are separate entries in the source; they are usually repeats but may differ in a detail not shown here. Identical values can stand only once. Active and inactive are the calls of the source. Calls follow the shape of the dose curve; as a rule, active = well fitted activation curve with a large enough effect; inconclusive = small, poorly fitted or top-dose-only effect; inactive = flat fitted curve, though single readings scatter.

Experiment: Cellular Toxicity (caspase-3) N2a (AID 665);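 also: compound exposure lasted 16 h at 37 °C before readout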
Conditions: N2a cells, luminescence, normalized: DMSO 0%, 10 µM staurosporine 100%; at 92.2 µM (top of the series)
Description: NIH Chemical Genomics Center [NCGC]
NIH Molecular Libraries Screening Centers Network [MLSCN]
National Institutes of Environmental Health Sciences [NIEHS]
National Toxicology Program [NTP]
We have developed a 1536-well cell-based assay for quantitative high throughput screening (qHTS) against a number of cell lines to determine in vitro caspase 3/7 activity of small molecules. This particular assay uses the N2a cell line which is derived from mouse neuroblastoma.
NCGC Assay Protocol Summary:
The Caspase-Glo 3/7 assay (Promega) is a homogeneous method to measure caspase-3 and caspase-7 activities in cultured cells. The quantitation of caspase 3/7 activity is based on the cleavage of a peptide-aminoluciferin substrate. After caspase cleaves the substrate the free aminoluciferin is liberated and serves as the substrate of luciferase, which generates the light. The luminescent signal is proportional to the amount of caspase 3/7 activity present.
Using the Caspase-Glo 3/7 assay, the amount of caspase 3/7 activity was measured in the N2a cells with complete culture medium following compound treatment for 16 hours. The assay was performed in opaque white 1536-well plates. In the screen, staurosporine and doxorubicin were used as positive controls. Library compounds were measured for their ability to cause the activation of caspase 3/7 in the cell line, as reflected by an increase in luminescence signal, in a concentration-dependent manner. Data were normalized to the controls for basal activity (DMSO only) and 100% stimulation (10 uM staurosporine). AC50 values were determined from concentration-response data modeled with the standard Hill equation.
qHTS protocol for caspase 3/7 assay in mouse N2a cell line
[Step] [Parameter] [Value] [Description]
1. Reagent; 5 uL; 1500 mouse N2a cells/well
2. Time; 5 hr; 37 °C incubation
4. Controls; 23 nL; doxorubicin 7 pM to 100 uM & staurosporine 1.4 pM to 20 uM
5. Time; 16 hr; 37 °C incubation
6. Reagent; 5 uL; Caspase-Glo 3/7 reagent
7. Time; 1 hr; Room Temperature
8. Detection; Luminescence; Viewlux plate reader
Keywords: caspase 3/7, apoptosis, mouse N2a cell line, luminescence, NTPHTS, NTPHTS_NCGC, NIEHS, EPA, DSSTox, MLSMR, MLSCN, NIH Roadmap, qHTS, NCGC

| Compound | caspase-3 activation |
| --- | --- |
| O=S1OCC2C(CO1)C1(Cl)C(Cl)=C(Cl)C2(Cl)C1(Cl)Cl (stereo not given) | 12.4% (inactive) |
| Cc1cccc([N+](=O)[O-])c1 | 2.99% (inactive) |
| CCCCCCCCCc1ccc(O)cc1 | 98.6% (active) |
| OCC1CO1 (stereo not given) | -2.46% (inactive) |
| ClC1=C(Cl)C2(Cl)C3C4CC(C5OC45)C3C1(Cl)C2(Cl)Cl (stereo not given) | -1.24% (inactive) |
| O=C(Cl)/C=C/C(=O)Cl | -4.67% (inactive) |
| O=NN(c1ccccc1)c1ccccc1 | 0.181% (inactive) |
| C=CC(=C)C | -1.13% (inactive) |
| CCCCCCCC(=O)Cl | -0.621% (inactive) |
| C=CCOC(=O)c1ccccc1N | -3.47% (inactive) |
| ClC(Cl)=C(Cl)C(Cl)=C(Cl)Cl | -2.34% (inactive) |
| S=C=Nc1cccc2ccccc12 | 0.808% (inactive) |
| Clc1nc(Cl)nc(Nc2ccccc2Cl)n1 | 0.587% (inactive) |
| ClC1=C(Cl)C2(Cl)C3C(Cl)C=CC3C1(Cl)C2(Cl)Cl (stereo not given) | -3.13% (inactive) |
| NC(=S)Nc1ccccc1 | -3.2% (inactive) and -1.82% (inactive) |
| C=CC(C)=O | 0.266% (inactive) |
| CCOc1ccc(N)cc1 | 6.79% (inactive) |
| C=C(C)C(=O)OCC1CO1 (stereo not given) | -4.34% (inactive) |
| O=C1C(Cl)=C(Cl)C(=O)C(Cl)=C1Cl | -13.5% (inactive) |
| C=CCc1ccc(OC)cc1 | 0.258% (inactive) |

| Compound | caspase-3 activation |
| --- | --- |
| C=C(C)C#N | -1.66% (inactive) |
| CC(C)(C)OOC(C)(C)C | 0.408% (inactive) |
| C[C@]12CC[C@H]3[C@@H](CCC4=CC(=O)CC[C@@]43C)[C@@H]1CC[C@@H]2O | 3.16% (inactive) |
| Clc1ccc2ccccc2c1 | 4.04% (inactive) |
| COP(=S)(OC)Oc1ccc([N+](=O)[O-])cc1 | -2.62% (inactive) |
| CNC(=O)O/N=C/C(C)(C)SC | -2.85% (inactive) |
| Nc1ccc(Br)cc1 | 0.277% (inactive) |
| O=[N+]([O-])c1ccc(Cl)c(Cl)c1 | -2.95% (inactive) |
| c1ccc2c(c1)CCCC2 | 1.3% (inactive) |
| CC(Cl)Cl | -4.66% (inactive) |
| c1nc[nH]n1 | -1.83% (inactive) |
| Cc1ccc([N+](=O)[O-])cc1C | -3.15% (inactive) |
| CCOP(=S)(OCC)SCSC(C)(C)C | -3.31% (inactive) |
| Nc1ccccc1Cl | 1.48% (inactive) |
| CCOP(=S)(OCC)Oc1ccc([N+](=O)[O-])cc1 | -4.19% (inactive) and -4.51% (inactive) |
| CCc1cccc(CC)c1N(COC)C(=O)CCl | 4.56% (inactive) |
| OCC(Br)CBr (stereo not given) | -2.35% (inactive) |
| CCSC(=O)Cl | -2.14% (inactive) |
| C=CC(N)=O | -0.525% (inactive) and -0.998% (inactive) |
| c1ccc(N=Nc2ccccc2)cc1 | -2.4% (inactive) |
